From PubChem BioAssay (NCATS)
Values joined by “and” are separate entries in the source; they are usually repeats but may differ in a detail not shown here. Equal entries are not always repeated. Results filed as inconclusive are left out. Where a call stands in place of a potency, no number is given. A number with no mark means an inactive call. Active and inactive are the calls of the source. The call rests on the fitted dose curve; in most records, active means well fitted inhibition curve with a large enough effect; inconclusive means small, poorly fitted or top-dose-only effect; inactive means flat fitted curve, though single readings scatter.

Assays:
[1] = system: CRL-7250; test: Cytotoxic Profiling of Annotated Libraries Using Quantitative High-Throughput Screening (AID 1296008); conditions: Five cell lines viability, CellTiter-Glo ATP luminescence, 48-72 h; max response: stronger effect = lower value
Method in brief: (§1)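 Cells exposed to compounds for 48 or 72 hr at 37 degrees Celsius. Viability read as ATP-coupled luminescence with CellTiter-Glo after 10 min at room temperature.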

[2] = system: HEK293; test: as above; conditions: Five cell lines viability, CellTiter-Glo ATP luminescence, 48-72 h; max response: stronger effect = lower value
Method in brief: as §1

[3] = system: HaCat; test: as above; conditions: Five cell lines viability, CellTiter-Glo ATP luminescence, 48-72 h; max response: stronger effect = lower value
Method in brief: as §1

[4] = system: KB-3-1; test: as above; conditions: Five cell lines viability, CellTiter-Glo ATP luminescence, 48-72 h; max response: stronger effect = lower value
Method in brief: as §1

[5] = system: NIH3T3; test: as above; conditions: Five cell lines viability, CellTiter-Glo ATP luminescence, 48-72 h; max response: stronger effect = lower value
Method in brief: as §1

[6] = system: HACAT; test: qHTS assay to identify novel small-molecules to repurpose for Merkel cell carcinoma treatment (AID 1296009); conditions: MCC and control cell lines, CellTiter-Glo viability, 72 h; at 44.8 µM (top of the series) unless noted
Method in brief: (§2)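 Cells were incubated with compound for 72 hr at 37 degree celsius before CellTiter-Glo addition. Luminescence was normalized with no-cell wells as full cytotoxicity and DMSO as baseline.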

[7] = system: HEK293T; test: as above; conditions: MCC and control cell lines, CellTiter-Glo viability, 72 h; at 44.8 µM (top of the series) unless noted
Method in brief: as §2

[8] = system: JCK; test: qHTS profiling for inhibitors of Plasmodium falciparum proliferation (AID 504749); further: potency means the concentration at half of the fitted maximal effect; conditions: P. falciparum in erythrocytes, SYBR Green DNA, 72 h; series mostly up to 28.7 µM
Method in brief: (§3)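 Readout was DNA-dye fluorescence from lysed cultures, ex 485/em 535 nm. Parasitized red cells had grown 72 h with compound; data scaled between 0.29 uM artemisinin and DMSO wells and corrected using vehicle-only plates.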

[9] = system: N140; test: as above; conditions: P. falciparum in erythrocytes, SYBR Green DNA, 72 h; series mostly up to 28.7 µM
Method in brief: as §3

[10] = system: P93_24; test: as above; conditions: P. falciparum in erythrocytes, SYBR Green DNA, 72 h; series mostly up to 28.7 µM
Method in brief: as §3

[11] = system: P94_40; test: as above; conditions: P. falciparum in erythrocytes, SYBR Green DNA, 72 h; series mostly up to 28.7 µM
Method in brief: as §3

[12] = system: PAD; test: as above; conditions: P. falciparum in erythrocytes, SYBR Green DNA, 72 h; series mostly up to 28.7 µM
Method in brief: as §3

[13] = system: PC15; test: as above; conditions: P. falciparum in erythrocytes, SYBR Green DNA, 72 h; series mostly up to 28.7 µM
Method in brief: as §3

[14] = system: PC26; test: as above; conditions: P. falciparum in erythrocytes, SYBR Green DNA, 72 h; series mostly up to 28.7 µM
Method in brief: as §3

[15] = system: PC49; test: as above; conditions: P. falciparum in erythrocytes, SYBR Green DNA, 72 h; series mostly up to 28.7 µM
Method in brief: as §3

[16] = system: SC27B; test: as above; conditions: P. falciparum in erythrocytes, SYBR Green DNA, 72 h; series mostly up to 28.7 µM
Method in brief: as §3

[17] = system: TAB109; test: as above; conditions: P. falciparum in erythrocytes, SYBR Green DNA, 72 h; series mostly up to 28.7 µM
Method in brief: as §3

[18] = system: TAB113; test: as above; conditions: P. falciparum in erythrocytes, SYBR Green DNA, 72 h; series mostly up to 28.7 µM
Method in brief: as §3

[19] = system: TAB165; test: as above; conditions: P. falciparum in erythrocytes, SYBR Green DNA, 72 h; series mostly up to 28.7 µM
Method in brief: as §3

[20] = system: W2; test: as above; conditions: P. falciparum in erythrocytes, SYBR Green DNA, 72 h; series mostly up to 28.7 µM
Method in brief: as §3
Further: nearly all actives have a fitted effect of over 60% in size.

For CO[C@@H]1[C@@H](OC(N)=O)[C@@H](O)[C@H](Oc2ccc3c(O)c(NC(=O)c4ccc(O)c(CC=C(C)C)c4)c(=O)oc3c2C)OC1(C)C, the max response [1] was 0.852% and -24.9%, the outcome [2] was “inactive” and the max response [3] was 0.197%. For the same compound, the outcome [3] was “inactive”, the max response [4] was -7.22% and 9.2% and the max response [5] was -2.07% and -24%. The outcome [6] was “inactive” and the outcome [7] was “inactive”.
CCN[C@H]1C[C@H](C)S(=O)(=O)c2sc(S(N)(=O)=O)cc21 was tested, and the max response [1] was -1.48% and 1.03%, the max response [2] was -5.09% and the outcome [2] was “inactive”. For the same compound, the max response [3] was -6.44%, the outcome [3] was “inactive” and the max response [4] was 1.27% and -0.756%. The max response [5] was 0.236% and 2.34%, the outcome [6] was “inactive” and the outcome [7] was “inactive”.
Cc1cccc(N(C)C(=S)Oc2ccc3ccccc3c2)c1 was tested, and the Potency [8] was “inactive”, the Potency [9] was “inactive” and the Potency [10] was “inactive”. The Potency [11] was “inactive”, the Potency [12] was “inactive” and the Potency [13] was “inactive”. For the same compound, the Potency [14] was “inactive”, the Potency [15] was “inactive” and the Potency [16] was “inactive”. For the same compound, the Potency [17] was “inactive”, the Potency [18] was “inactive” and the Potency [19] was “inactive”. The Potency [20] was “inactive”, the max response [1] was -5.5% and the outcome [1] was “inactive”. The max response [3] was 0.266% and 1.06%, the max response [4] was 1.04% and the outcome [4] was “inactive”. For the same compound, the max response [5] was -1.35% and 4.99%.
With CC(C)Cn1cnc2c(N)nc3ccccc3c21 the Potency [8] was “inactive”, the Potency [9] was “inactive” and the Potency [10] was “inactive”. The Potency [11] was “inactive”, the Potency [12] was “inactive” and the Potency [13] was “inactive”. For the same compound, the Potency [14] was “inactive”, the Potency [15] was “inactive” and the Potency [16] was “inactive”. For the same compound, the Potency [17] was “inactive”, the Potency [19] was “inactive” and the Potency [20] was “inactive”. For the same compound, the max response [1] was -12.7%, the outcome [1] was “inactive” and the max response [3] was -15.1% and -54.5%. For the same compound, the max response [4] was -6.03% and -18.1% and the max response [5] was -4.24% and -9.09%.
With Cn1c(=O)c2c(ncn2CC(O)CO)n(C)c1=O (centres undefined) the max response [1] was 2.57% and -3.36%, the max response [2] was -3.34% and -13.7% and the max response [3] was 2.18%. For the same compound, the outcome [3] was “inactive”, the max response [4] was 3.89% and the outcome [4] was “inactive”. The max response [5] was 2.82% and -0.547% and the outcome [6] was “inactive”.
With CCCc1cc(C(N)=S)ccn1 the Potency [8] was “inactive”, the Potency [9] was “inactive” and the Potency [10] was “inactive”. The Potency [11] was “inactive”, the Potency [12] was “inactive” and the Potency [13] was “inactive”. For the same compound, the Potency [14] was “inactive”, the Potency [15] was “inactive” and the Potency [16] was “inactive”. The Potency [17] was “inactive”, the Potency [18] was “inactive” and the Potency [19] was “inactive”. For the same compound, the Potency [20] was “inactive”, the outcome [1] was “inactive” and the max response [2] was -0.75% and -9.47%. For the same compound, the max response [3] was 0.608%, the outcome [3] was “inactive” and the max response [4] was -1.25% and 6.29%. The max response [5] was -7.14% and -4.81% and the outcome [6] was “inactive”.
OC(Cn1cncn1)(Cn1cncn1)c1ccc(F)cc1F was tested, and the Potency [8] was “inactive”, the Potency [9] was “inactive” and the Potency [10] was “inactive”. For the same compound, the Potency [11] was “inactive”, the Potency [12] was “inactive” and the Potency [13] was “inactive”. For the same compound, the Potency [14] was “inactive”, the Potency [15] was “inactive” and the Potency [16] was “inactive”. The Potency [17] was “inactive”, the Potency [18] was “inactive” and the Potency [19] was “inactive”. For the same compound, the Potency [20] was “inactive”, the max response [1] was 2.49% and -1.86% and the max response [2] was -0.0788% and -5.53%. For the same compound, the max response [3] was -29.4%, the outcome [3] was “inactive” and the max response [4] was -2.5% and 5.59%. For the same compound, the max response [5] was -0.561% and -16.4% and the outcome [6] was “inactive”.
In the case of CCOC(=O)c1ccc(OC(=O)CCCCCN=C(N)N)cc1, the Potency [8] is reported as “inactive”, the Potency [11] is reported as “inactive” and the Potency [15] is reported as “inactive”. For the same compound, the Potency [16] was “inactive”, the max response [1] was 1.52% and the outcome [1] was “inactive”. The max response [3] was 4.21%, the outcome [3] was “inactive” and the max response [4] was 1.69% and -0.41%. For the same compound, the outcome [5] was “inactive”, the outcome [6] was “inactive” and the outcome [7] was “inactive”.
CCOc1cc(N)c(Cl)cc1C(=O)NCC1CN(Cc2ccc(F)cc2)CCO1 (centres undefined) was tested, and the Potency [10] was 6.31 µM (active), the Potency [11] was 11.2 µM (active) and the Potency [12] was 11.2 µM (active). The Potency [16] was 8.91 µM (active), the Potency [17] was 10 µM (active) and the Potency [18] was 14.1 µM (active). For the same compound, the Potency [19] was 6.31 µM (active), the Potency [20] was 7.57 µM (active) and the outcome [1] was “inactive”. The outcome [2] was “inactive”, the max response [3] was -10.3% and the outcome [3] was “inactive”. For the same compound, the max response [4] was 4.82% and -2.19%, the max response [5] was 1.17% and the outcome [5] was “inactive”. The outcome [6] was “inactive” and the outcome [7] was “inactive”.
For CCc1cc(C(N)=S)ccn1, the Potency [8] was “inactive”, the Potency [9] was “inactive” and the Potency [10] was “inactive”. The Potency [11] was “inactive”, the Potency [12] was “inactive” and the Potency [13] was “inactive”. For the same compound, the Potency [14] was “inactive”, the Potency [15] was “inactive” and the Potency [16] was “inactive”. The Potency [17] was “inactive”, the Potency [18] was “inactive” and the Potency [19] was “inactive”. The Potency [20] was “inactive”, the max response [1] was -4.32% and -3.13% and the max response [2] was -11.8%. For the same compound, the outcome [2] was “inactive”, the max response [3] was -10.8% and the outcome [3] was “inactive”. The max response [4] was -6.3% and 8.73%, the max response [5] was -2.49% and the outcome [5] was “inactive”. The outcome [6] was “inactive” and the outcome [7] was “inactive”.
With O=S(=O)(O)CCS the Potency [8] was “inactive”, the Potency [9] was “inactive” and the Potency [10] was “inactive”. For the same compound, the Potency [11] was “inactive”, the Potency [12] was “inactive” and the Potency [13] was “inactive”. The Potency [14] was “inactive”, the Potency [15] was “inactive” and the Potency [16] was “inactive”. The Potency [17] was “inactive”, the Potency [18] was “inactive” and the Potency [19] was “inactive”. The Potency [20] was “inactive”, the max response [1] was 3.2% and the outcome [1] was “inactive”. The max response [3] was -12.1%, the outcome [3] was “inactive” and the max response [4] was 0.578%. The max response [5] was 1.04% and -6.12%, the outcome [6] was “inactive” and the outcome [7] was “inactive”.
